This note sets out measurements from PubChem BioAssay (Tox21).

Test [1] concerns the target Thyrotropin-releasing hormone receptor (Homo sapiens) (UniProt P34981). The experiment in a line: qHTS assay to identify small molecule agonists of the thyrotropin-releasing hormone receptor (TRHR) signaling pathway (AID 1346891; calls by dose curve; note: series mostly up to about 58 µM). In outline: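 Intracellular calcium rise, read as fluorescence every second for 3 min, served as the agonist signal in dye-loaded HEK293 cells expressing TRHR; each compound ran at 15 concentrations in triplicate.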

Test [2] can be described thus: Human pregnane X receptor (PXR) small molecule agonists, qHTS cell viability counter screen (AID 1346977). Note: nearly all actives have a fitted effect of over 50% in size. Note: potency is the fitted concentration of half-maximal effect. In a few lines: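 PXR-Luc HepG2, 2,000 cells/well, 5% charcoal-stripped FBS; 5hr settle; cpd 24hr, 37C/5% CO2; CellTiter-Fluor at 23hr, read 1hr later (fluorescence).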
A short description of test [3]: Caspase-3/7 induction in HepG2 cells by small molecules, qHTS assay (AID 1346978). Note: nearly all actives have a fitted effect of over 15% in size. In a few lines: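 Caspase-3/7 induction was measured by Caspase-Glo 3/7 luminescence (30 min, room temperature) after a 17 hr compound exposure of wild-type HepG2 cells seeded at 2,000 per well and pre-incubated 5 hr.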
A short description of test [4]: Caspase-3/7 induction in CHO-K1 cells by small molecules, qHTS cell viability counter screen (AID 1346979). Note: nearly all actives have a fitted effect of over 35% in size. Note: potency is the fitted concentration of half-maximal effect. In a few lines: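 Cells (CHO-K1, wild type) are plated at 1,500 per well and incubated 5hr. Test compounds in DMSO are then pinned in, followed by 16hr at 37C and 5% CO2. Viability is read by CellTiter-Fluor fluorescence after 1hr.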
Test [5] in a line: Caspase-3/7 induction in CHO-K1 cells by small molecules, qHTS assay (AID 1346980). Note: nearly all actives have a fitted effect of over 15% in size. In outline:
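Luminescent Caspase-Glo 3/7 read (30min, room temperature) quantified apoptosis induction. Cells were wild-type CHO-K1, treated with compound for 17hr at 37 C and 5% CO2.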

A short description of test [6]: Caspase-3/7 induction in HepG2 cells by small molecules, qHTS cell viability counter screen (AID 1346981). Note: nearly all actives have a fitted effect of over 30% in size. Note: potency is the fitted concentration of half-maximal effect. In outline:
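In this quantitative HTS counter screen, compounds delivered in DMSO were left on unmodified HepG2 cells for 16 hr at 37 C. Viability was then determined fluorometrically with CellTiter-Fluor, in parallel with caspase-3/7 induction in the same wells.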

For test [7], the target named is Nuclear receptor subfamily 1 group I member 2 (Homo sapiens) (UniProt O75469). Put plainly: Human pregnane X receptor (PXR) small molecule agonists, qHTS assay (AID 1346982). Note: nearly all actives have a fitted effect of over 35% in size. Note: potency is the fitted concentration of half-maximal effect. In outline: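 Reporter HepG2 cells expressing PXR-Luc are cultured in charcoal-stripped FBS (5%), treated with compounds for 24 hr at 37 C, and assayed by ONE-Glo luminescence after 30 min at room temperature.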

For test [8], the target named is Cytochrome P450 2D6 (Homo sapiens) (UniProt P10635). Put plainly: Cytochrome P450 Family 2 Subfamily D Member 6 (CYP2D6) small molecule antagonists: luciferase reporter qHTS assay (AID 1671196). Note: nearly all actives have a fitted effect of over 50% in size. Note: potency is the fitted concentration of half-maximal effect. In outline: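 Test chemicals meet CYP2D6 plus proluciferin substrate (10 min, RT); NADPH regenerating solution then drives turnover for 1 h. Detection reagent halts the reaction; luminescence measured after 20 min.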

For test [9], the target named is Cytochrome P450 2C19 (Homo sapiens) (UniProt P33261). Put plainly: Cytochrome P450 Family 2 Subfamily C Member 19 (CYP2C19) small molecule antagonists: luciferase reporter qHTS assay (AID 1671197). Note: nearly all actives have a fitted effect of over 65% in size. Note: potency is the fitted concentration of half-maximal effect. In outline:
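Compounds were tested on CYP2C19 activity via proluciferin conversion to luciferin. The 37C, 1 h reaction followed NADPH addition; detection reagent stopped it.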

For test [10], the target named is Cytochrome P450 2C9 (Homo sapiens) (UniProt P11712). Put plainly: Cytochrome P450 Family 2 Subfamily C Member 9 (CYP2C9) small molecule antagonists: luciferase reporter qHTS assay (AID 1671198). Note: nearly all actives have a fitted effect of over 50% in size. Note: potency is the fitted concentration of half-maximal effect. In outline:
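Enzyme-substrate mix preincubated with compound 10 min at room temperature; reaction started with NADPH regeneration solution, 1 h 37C. Luminescent luciferin product read after 20 min detection reagent.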

The target of test [11] is Cytochrome P450 1A2 (Homo sapiens) (UniProt P05177). Put plainly: Cytochrome P450 Family 1 Subfamily A Member 2 (CYP1A2) small molecule antagonists: luciferase reporter qHTS assay (AID 1671199). Note: nearly all actives have a fitted effect of over 50% in size. Note: potency is the fitted concentration of half-maximal effect. In outline: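 Steps: enzyme-substrate mix dispensed; test compounds and furafylline control pinned in; 10 min room temperature; NADPH regeneration solution added, 1 h; reaction stopped with luciferin detection reagent; luminescence read after 20 min.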

The target of test [12] is Voltage-gated inwardly rectifying potassium channel KCNH2 (Homo sapiens) (UniProt Q12809). Put plainly: Human Ether-a-go-go-Related Gene (hERG) channel small molecule antagonists: fluorescence cell-based qHTS assay (AID 1671200). In a few lines:
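Channel function was assessed by thallium flux. Cells seeded the previous day and kept at 37 C took up FluxOR II dye over 1 h in the dark at room temperature, then sat another 10 min before stimulation.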

Test [13] deals with Cytochrome P450 3A4 (Homo sapiens) (UniProt P08684). Put plainly: Cytochrome P450 Family 3 Subfamily A Member 4 (CYP3A4) small molecule antagonists: luciferase reporter qHTS assay (AID 1671201). Note: nearly all actives have a fitted effect of over 50% in size. Note: potency is the fitted concentration of half-maximal effect. In outline:
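Compounds in DMSO were pin-transferred onto CYP3A4 enzyme-substrate mix and held 10 min at room temperature. NADPH regenerating solution started the reaction for 1 h; luciferin detection reagent stopped it, and luminescence was read after 20 min.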

The target of test [14] is Nuclear receptor subfamily 1 group I member 2 (Rattus norvegicus) (UniProt Q9R1A7). Put plainly: Rat pregnane X receptor (rPXR) activation by small molecules, qHTS assay (AID 1346983). Note: nearly all actives have a fitted effect of over 20% in size. Conditions: rPXR luciferase reporter cells, One-Glo luminescence, 24 h; max activation: stronger effect = higher value. In outline:
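Luminescent readout (One-Glo luciferase, 30 min room temperature) followed 24 hr compound treatment at 37 C of rPXR cells plated 2,000 per well and preincubated 5hr; qHTS format with compounds delivered in DMSO.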

Test [15] deals with Nuclear receptor subfamily 1 group I member 2 (Homo sapiens) (UniProt O75469). The experiment in a line: CYP3A4 induction through human pregnane X receptor (PXR) by small molecules, qHTS assay (AID 1346984). Note: nearly all actives have a fitted effect of over 40% in size. In a few lines:
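Induction measured in HepG2-based DPX-2 cells co-expressing human PXR and a CYP3A4 promoter-driven luciferase. After a 24-hour compound exposure, cells received CYP3A4 luciferin substrate at 3uM final for 3 hours, and light output was then recorded.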

The target is the same in test [16]. Put plainly: Human pregnane X receptor (PXR) activation by small molecules, qHTS assay (AID 1346985). Note: nearly all actives have a fitted effect of over 40% in size. In a few lines: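 DPX-2 cells (HepG2 co-transfected with a PXR response element and a CYP3A4-promoter luciferase construct) were seeded at 2,000 per well, rested 5 hr at 37C, then exposed to DMSO-dissolved compounds for 24 hr. Activation was read as luciferase luminescence.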

Values joined by “and” are separate entries in the source; they are usually repeats but may differ in a detail not shown here. Identical values can stand only once. Results filed as inconclusive are left out. Some compounds were tested as several samples or in several runs, with calls that do not always agree. Active and inactive are the calls of the source. Unless noted, calls come from the whole dose curve; as a rule, active = well fitted curve in the direction sought with a large enough effect in the repeat runs; inconclusive = weak or mixed curves; inactive = no such curve, though single readings can be large; an effect the other way counts as inactive or inconclusive.
% is set by controls: 0 for no effect and ±100 for the full control effect.

Cytochrome P450 2C9 (Homo sapiens), sequence (P11712 whole entry, looked up): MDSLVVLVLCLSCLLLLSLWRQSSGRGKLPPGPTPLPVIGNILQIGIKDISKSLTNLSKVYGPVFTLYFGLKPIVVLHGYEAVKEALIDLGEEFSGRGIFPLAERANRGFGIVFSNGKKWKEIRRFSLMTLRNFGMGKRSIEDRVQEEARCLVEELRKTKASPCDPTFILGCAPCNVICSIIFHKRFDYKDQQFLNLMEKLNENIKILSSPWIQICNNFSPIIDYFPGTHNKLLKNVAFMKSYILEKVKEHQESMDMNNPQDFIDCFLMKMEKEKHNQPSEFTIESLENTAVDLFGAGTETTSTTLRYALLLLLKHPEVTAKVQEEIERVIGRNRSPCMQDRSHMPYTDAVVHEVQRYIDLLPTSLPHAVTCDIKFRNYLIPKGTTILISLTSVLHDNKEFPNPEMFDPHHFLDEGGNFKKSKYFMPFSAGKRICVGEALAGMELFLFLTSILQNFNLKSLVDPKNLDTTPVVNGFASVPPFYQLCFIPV
Nuclear receptor subfamily 1 group I member 2 (Homo sapiens), sequence (O75469 whole entry, looked up): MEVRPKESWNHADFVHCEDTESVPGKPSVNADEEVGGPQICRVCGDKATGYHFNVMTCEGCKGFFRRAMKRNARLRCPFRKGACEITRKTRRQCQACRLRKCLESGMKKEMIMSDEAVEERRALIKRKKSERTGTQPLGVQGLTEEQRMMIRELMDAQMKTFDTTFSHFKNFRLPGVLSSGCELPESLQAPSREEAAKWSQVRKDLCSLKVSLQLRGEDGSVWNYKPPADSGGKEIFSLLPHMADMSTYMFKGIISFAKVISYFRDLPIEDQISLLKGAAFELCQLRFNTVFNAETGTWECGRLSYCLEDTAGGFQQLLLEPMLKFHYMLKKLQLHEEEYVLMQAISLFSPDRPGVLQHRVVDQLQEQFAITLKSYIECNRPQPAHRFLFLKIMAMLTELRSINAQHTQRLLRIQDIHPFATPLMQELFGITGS
Cytochrome P450 1A2 (Homo sapiens), sequence (P05177 whole entry, looked up): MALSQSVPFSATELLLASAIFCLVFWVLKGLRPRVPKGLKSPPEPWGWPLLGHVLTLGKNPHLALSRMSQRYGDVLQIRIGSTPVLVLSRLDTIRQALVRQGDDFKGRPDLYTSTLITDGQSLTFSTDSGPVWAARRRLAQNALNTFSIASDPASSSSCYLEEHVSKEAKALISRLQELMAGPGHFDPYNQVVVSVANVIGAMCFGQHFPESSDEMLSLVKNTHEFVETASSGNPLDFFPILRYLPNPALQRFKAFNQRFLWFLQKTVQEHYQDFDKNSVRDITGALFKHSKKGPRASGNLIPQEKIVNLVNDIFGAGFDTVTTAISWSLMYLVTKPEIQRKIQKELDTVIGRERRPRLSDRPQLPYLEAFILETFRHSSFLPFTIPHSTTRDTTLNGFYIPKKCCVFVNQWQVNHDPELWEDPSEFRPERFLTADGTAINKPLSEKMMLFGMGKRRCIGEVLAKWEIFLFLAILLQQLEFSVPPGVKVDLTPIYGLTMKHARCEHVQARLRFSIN
Cytochrome P450 3A4 (Homo sapiens), sequence (P08684 whole entry, looked up): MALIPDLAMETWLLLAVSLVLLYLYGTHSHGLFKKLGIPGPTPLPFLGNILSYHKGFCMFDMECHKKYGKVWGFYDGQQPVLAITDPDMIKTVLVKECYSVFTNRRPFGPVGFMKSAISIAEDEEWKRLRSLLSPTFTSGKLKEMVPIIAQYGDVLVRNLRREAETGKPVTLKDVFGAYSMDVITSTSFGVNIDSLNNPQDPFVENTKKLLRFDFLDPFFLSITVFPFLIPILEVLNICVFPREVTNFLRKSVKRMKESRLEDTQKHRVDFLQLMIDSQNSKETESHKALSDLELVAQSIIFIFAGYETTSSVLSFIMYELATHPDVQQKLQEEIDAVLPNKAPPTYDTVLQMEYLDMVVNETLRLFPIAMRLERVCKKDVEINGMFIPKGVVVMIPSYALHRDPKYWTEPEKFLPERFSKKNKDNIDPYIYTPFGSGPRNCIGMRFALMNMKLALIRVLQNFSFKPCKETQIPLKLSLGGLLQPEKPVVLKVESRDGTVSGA
Cytochrome P450 2D6 (Homo sapiens), sequence (P10635 whole entry, looked up): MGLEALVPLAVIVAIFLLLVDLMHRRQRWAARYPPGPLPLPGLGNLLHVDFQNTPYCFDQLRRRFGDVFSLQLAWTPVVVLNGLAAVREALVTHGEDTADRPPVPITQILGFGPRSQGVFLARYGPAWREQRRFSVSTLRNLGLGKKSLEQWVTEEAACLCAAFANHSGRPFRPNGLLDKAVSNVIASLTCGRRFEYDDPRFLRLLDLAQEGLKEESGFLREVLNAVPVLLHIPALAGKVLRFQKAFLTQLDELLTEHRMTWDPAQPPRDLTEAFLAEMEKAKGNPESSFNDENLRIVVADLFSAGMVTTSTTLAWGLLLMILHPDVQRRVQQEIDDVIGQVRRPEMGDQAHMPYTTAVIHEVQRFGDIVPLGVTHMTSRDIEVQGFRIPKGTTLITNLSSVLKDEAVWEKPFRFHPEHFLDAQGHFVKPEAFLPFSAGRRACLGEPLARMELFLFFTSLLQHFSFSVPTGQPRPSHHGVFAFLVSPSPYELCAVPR
Cytochrome P450 2C19 (Homo sapiens), sequence (P33261 whole entry, looked up): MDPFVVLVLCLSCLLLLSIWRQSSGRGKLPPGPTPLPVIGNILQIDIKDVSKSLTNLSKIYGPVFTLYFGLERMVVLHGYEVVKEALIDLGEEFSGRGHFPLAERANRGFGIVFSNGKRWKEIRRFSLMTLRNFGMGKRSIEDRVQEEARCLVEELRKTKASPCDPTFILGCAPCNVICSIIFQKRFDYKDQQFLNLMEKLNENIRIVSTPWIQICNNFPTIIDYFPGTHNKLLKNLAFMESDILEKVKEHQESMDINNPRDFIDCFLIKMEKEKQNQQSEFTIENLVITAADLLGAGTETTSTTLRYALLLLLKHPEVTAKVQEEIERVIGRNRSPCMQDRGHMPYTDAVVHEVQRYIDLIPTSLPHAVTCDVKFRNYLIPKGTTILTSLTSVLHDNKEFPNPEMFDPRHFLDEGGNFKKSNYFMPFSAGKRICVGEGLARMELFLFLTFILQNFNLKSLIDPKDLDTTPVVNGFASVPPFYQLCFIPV
Voltage-gated inwardly rectifying potassium channel KCNH2 (Homo sapiens), sequence (Q12809 whole entry, looked up): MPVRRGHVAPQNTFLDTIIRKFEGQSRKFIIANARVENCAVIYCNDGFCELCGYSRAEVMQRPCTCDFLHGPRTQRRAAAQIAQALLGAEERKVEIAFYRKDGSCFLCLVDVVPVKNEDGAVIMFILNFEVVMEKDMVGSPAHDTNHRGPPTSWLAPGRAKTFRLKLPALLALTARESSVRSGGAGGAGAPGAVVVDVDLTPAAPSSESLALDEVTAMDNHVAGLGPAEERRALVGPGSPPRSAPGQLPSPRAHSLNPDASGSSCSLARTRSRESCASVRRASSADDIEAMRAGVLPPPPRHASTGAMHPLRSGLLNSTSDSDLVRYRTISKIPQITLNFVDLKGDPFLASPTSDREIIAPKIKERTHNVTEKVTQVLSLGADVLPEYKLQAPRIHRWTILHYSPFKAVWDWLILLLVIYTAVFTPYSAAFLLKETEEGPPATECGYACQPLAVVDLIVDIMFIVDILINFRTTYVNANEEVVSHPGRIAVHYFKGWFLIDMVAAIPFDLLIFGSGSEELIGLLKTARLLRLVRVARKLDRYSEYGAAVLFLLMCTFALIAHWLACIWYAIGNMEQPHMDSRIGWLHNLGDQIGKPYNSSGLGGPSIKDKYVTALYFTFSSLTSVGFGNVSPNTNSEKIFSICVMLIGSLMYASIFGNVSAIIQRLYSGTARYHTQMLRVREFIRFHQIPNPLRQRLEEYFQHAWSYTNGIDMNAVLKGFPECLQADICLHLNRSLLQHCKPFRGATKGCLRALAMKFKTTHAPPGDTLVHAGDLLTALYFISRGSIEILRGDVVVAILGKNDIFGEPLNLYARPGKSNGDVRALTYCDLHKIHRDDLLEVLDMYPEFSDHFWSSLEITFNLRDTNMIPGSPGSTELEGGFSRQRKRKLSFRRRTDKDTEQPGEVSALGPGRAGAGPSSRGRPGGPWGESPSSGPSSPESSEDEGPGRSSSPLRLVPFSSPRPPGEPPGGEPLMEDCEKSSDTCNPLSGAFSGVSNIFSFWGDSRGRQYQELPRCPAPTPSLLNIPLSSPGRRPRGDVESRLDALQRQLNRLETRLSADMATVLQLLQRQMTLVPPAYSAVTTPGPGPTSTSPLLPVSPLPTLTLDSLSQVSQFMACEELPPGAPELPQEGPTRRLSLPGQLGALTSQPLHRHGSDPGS
Thyrotropin-releasing hormone receptor (Homo sapiens), sequence (P34981 whole entry, looked up): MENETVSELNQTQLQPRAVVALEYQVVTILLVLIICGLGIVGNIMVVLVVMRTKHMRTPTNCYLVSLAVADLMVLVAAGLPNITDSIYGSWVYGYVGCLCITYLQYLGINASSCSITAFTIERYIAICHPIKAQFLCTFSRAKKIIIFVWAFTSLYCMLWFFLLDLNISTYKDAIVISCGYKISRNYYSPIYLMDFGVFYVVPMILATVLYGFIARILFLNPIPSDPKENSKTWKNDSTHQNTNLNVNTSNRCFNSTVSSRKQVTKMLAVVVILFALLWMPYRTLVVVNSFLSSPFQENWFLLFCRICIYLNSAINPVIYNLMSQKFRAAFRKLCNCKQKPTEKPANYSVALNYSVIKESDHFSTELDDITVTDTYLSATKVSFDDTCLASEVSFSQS
Nuclear receptor subfamily 1 group I member 2 (Rattus norvegicus), sequence (Q9R1A7 whole entry, looked up): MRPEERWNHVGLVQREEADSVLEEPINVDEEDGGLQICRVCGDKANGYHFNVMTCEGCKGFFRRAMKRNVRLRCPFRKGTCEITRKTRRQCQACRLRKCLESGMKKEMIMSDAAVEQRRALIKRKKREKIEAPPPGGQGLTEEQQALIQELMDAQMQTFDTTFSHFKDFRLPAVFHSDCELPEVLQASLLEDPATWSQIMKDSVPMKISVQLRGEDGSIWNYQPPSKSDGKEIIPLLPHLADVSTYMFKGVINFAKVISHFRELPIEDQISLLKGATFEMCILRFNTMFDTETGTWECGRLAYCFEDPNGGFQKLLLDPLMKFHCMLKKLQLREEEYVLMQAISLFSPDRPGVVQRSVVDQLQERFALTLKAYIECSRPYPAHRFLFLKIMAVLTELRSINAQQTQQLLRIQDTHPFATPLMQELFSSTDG

Take `O=C1CCCCC1`: the Potency entry in test [1], in test [2], in test [3], in test [4], in test [5] and in test [6] was “inactive” throughout. In addition, the Potency result in test [7], in [8], in [10], in test [11], in test [12] and in test [13] was “inactive” in each case. The Potency in test [9] was 74.6 µM (active) and inactive.

With `CCCCC(CC)COC(=O)CCCCCCCC(=O)OCC(CC)CCCC` (stereo not given), the Potency entry in test [1], in test [2], in test [3], in test [5], in [6] and in [12] was “inactive” each time. The Potency in [4] is 43.3 µM (active) and inactive; in [7], 24.3 µM (active) and inactive; in [8] it was 71 µM (active) and inactive; in test [9], 7.96 µM (active) and inactive; in [10], 31.7 µM (active) and inactive; in test [13] it was 5.64 µM (active) and inactive.

Turning to `CCCCNC(N)=O`, the Potency entry in [1], in test [2], in [3], in [4], in [5] and in [6] was “inactive” in each case. Moreover, the Potency entry in test [7], in [8], in [9], in test [10], in test [12] and in test [13] was “inactive” in each case.

As to `CC(C)(C)C1CCC(O)CC1` (stereo not given), the Potency entry in test [1], in test [2], in [3], in [4], in test [5] and in [6] was “inactive” each time. The Potency result in test [7], in [8], in test [10], in [12] and in test [13] was “inactive” in each case. The Potency in test [9] is 32.2 µM (active) and inactive; in test [11] it was 72 µM (active) and inactive.

For the compound `CC(=O)Nc1ccc(C(=O)O)cc1`, the Potency entry in [1], in [2], in test [3], in test [4], in [5] and in [6] was “inactive” in each case. Moreover, the Potency entry in test [7], in [8], in test [9], in [10], in test [11] and in test [12] was “inactive” in each case. In addition, in test [13], the Potency entry is “inactive”. Moreover, the max activation in test [14] is -3.56% (inactive). Besides, the compound was called inactive in [15] and in [16].

As for `Cc1cc(=O)[nH]c(C(C)C)n1`, the Potency result in test [1], in test [2], in test [3], in [4], in [5] and in test [6] was “inactive” each time. In addition, the Potency result in test [7], in test [8], in test [9], in test [10], in test [12] and in [13] was “inactive” in each case.

As for `CC1COc2ccccc2N1C(=O)C(Cl)Cl` (stereo not given), the Potency entry in test [1], in [3], in [5], in [12] and in test [13] was “inactive” in each case. Moreover, the Potency is 39.8 µM (active) in test [2]; 27.3 µM (active) and 30.6 µM (active) in test [4]; 61 µM (active) and 27.3 µM (active) in test [6]; 61 µM (active) and 54.4 µM (active) in [7]; 15.9 µM (active) and inactive in [8]; 7.09 µM (active) and 6.32 µM (active) in [9]. For the same compound, the Potency in test [10] was 15.9 µM (active) and 28.2 µM (active).
